Bioassay records: PubChem BioAssay, National Center for Advancing Translational Sciences (NCATS)
TDP1 cell CPT = qHTS for Inhibitors of human tyrosyl-DNA phosphodiesterase 1 (TDP1): qHTS in cells in presence of CPT | 12% of 420,000 active | Potency, µM (titrated, usually from 46.2 µM), hits mostly inhibitors | AID 686979, 2013 | chicken DT40 Tdp1-/-;hTDP1 cells + 20 nM CPT, ATP luminescence, 48 h; further: nearly all actives have a fitted effect of over 55% in size
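Chicken DT40 Tdp1-/- cells stably complemented with human TDP1 were seeded at 400 cells/well in medium containing 20 nM camptothecin, exposed to pin-transferred compounds, and grown at 37 °C for at least 48 hr. Viability was read as ATP luminescence.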
miR-21 act = qHTS Assay for Modulators of miRNAs and/orActivators of miR-21; HeLa miR-21 FLuc reporter, luciferase, 48 h; Potency, µM (doses to about 38.3 µM), actives largely listed as activators; 340,000 tested, under 10 active; AID 2288, 2010;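 further: miR-21 action dims this reporter so a rising signal means less miR-21 action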
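Compounds were titrated across several concentrations (up to approximately 40 uM) and incubated 48 hours with HeLa miR-21-FLuc reporter cells (miR-21 target sequence downstream of FLuc, endogenous miR-21). Readout was firefly luciferase luminescence after lytic detection reagent.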
TDP1 inh = qHTS Assay for Inhibitors of Tyrosyl-DNA Phosphodiesterase (TDP1) | Tyrosyl-DNA phosphodiesterase 1 (Homo sapiens), Q9NUW8 | recombinant TDP1, AlphaScreen DNA substrate cleavage | Potency, µM (series often up to 130 µM), actives largely listed as inhibitors | 0.28% of 350,000 active | AID 485290, 2010; further: nearly all actives have a fitted effect of over 40% in size
Target sequence (Q9NUW8 whole entry, looked up): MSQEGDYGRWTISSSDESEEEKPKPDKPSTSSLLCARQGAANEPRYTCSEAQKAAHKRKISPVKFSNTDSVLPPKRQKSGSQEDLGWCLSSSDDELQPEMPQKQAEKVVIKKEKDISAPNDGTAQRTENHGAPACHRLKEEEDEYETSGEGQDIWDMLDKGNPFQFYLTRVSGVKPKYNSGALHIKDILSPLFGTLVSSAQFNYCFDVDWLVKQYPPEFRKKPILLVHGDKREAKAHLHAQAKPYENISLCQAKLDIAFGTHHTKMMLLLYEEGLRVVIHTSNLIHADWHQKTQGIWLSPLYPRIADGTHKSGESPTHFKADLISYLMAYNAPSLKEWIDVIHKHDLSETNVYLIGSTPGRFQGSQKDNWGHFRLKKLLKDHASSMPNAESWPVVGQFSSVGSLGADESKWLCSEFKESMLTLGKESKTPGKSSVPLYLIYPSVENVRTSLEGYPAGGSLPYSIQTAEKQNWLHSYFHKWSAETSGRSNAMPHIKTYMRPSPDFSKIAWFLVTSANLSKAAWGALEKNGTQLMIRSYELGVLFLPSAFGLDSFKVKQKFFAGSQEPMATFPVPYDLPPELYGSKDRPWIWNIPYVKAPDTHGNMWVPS
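E. coli-derived human Tdp1, 1 nM final. Cpd preinc 15 min RT; substrate 15 nM final, 5 min RT; AS bead mix 10 ug/ml final, 10 min RT. Signal loss = tyrosine-FITC cleavage. No-enzyme wells = max signal.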
uPA surface inh = qHTS for Inhibitors of Cell Surface uPA Generation; cell surface uPA generation assay, qHTS; Potency, µM (top dose mostly 38.3 µM), hits mostly inhibitors; 0.31% of 330,000 active; AID 540303, 2011; active means well fitted inhibition curve with a large enough effect; inconclusive means small, poorly fitted or top-dose-only effect; inactive means no such curve, though single readings can be large or run the other way; tested in mouse RAW 264.7 cells; further: nearly all actives have a fitted effect of over 55% in size
TDP1 cell noCPT = qHTS for Inhibitors of human tyrosyl-DNA phosphodiesterase 1 (TDP1): qHTS in cells in absence of CPT. DT40 Tdp1-/- hTDP1 cells, no CPT, ATP luminescence, 48 h. Potency, µM (titrated, usually from 46.2 µM), hits mostly inhibitors. 15% of 420,000 active; further: nearly all actives have a fitted effect of over 55% in size
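Chicken DT40 Tdp1-/- cells stably complemented with human TDP1 were seeded at 400 cells/well with DMSO in place of 20 nM camptothecin. After compound pinning, cells grew at least 48 hr at 37 °C; viability read by CellTiter-Glo luminescence.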
Numbers stand for hits; . = inactive; ? = inconclusive; / = no result given; [ ] = another dose, or the depositor's remark. Most compounds without a hit are left out; they make up all but 16% or so of the library. Unless noted, the call rests on the fitted dose curve; in most records, active means well fitted curve in the direction sought with a large enough effect; inconclusive means small, poorly fitted or top-dose-only effect, or another doubt; inactive means no such curve, though single readings can be large; an effect the other way counts as inactive or inconclusive.

SMILES | TDP1 cell CPT | miR-21 act | TDP1 inh | uPA surface inh | TDP1 cell noCPT
COc1cc(COCC(O)CN2CCN(CCN3C(=O)c4cccc5cccc(c45)C3=O)CC2)cc(OC)c1OC (configuration not stated) | 18.4µM | . | . | . | 11.6µM
CCN(CC)S(=O)(=O)c1ccc(N2CCOCC2)c(NC(=O)Cc2ccccc2F)c1 | . | . | . | . | 15µM
CCCCOC(=O)c1ccc(NC(=O)/C(C#N)=C/c2ccc(-c3ccccc3)o2)cc1 | 16µM | . | .[12.3 µM] | / | 16µM
CCC1CN(C(=O)N2CCC(C(=O)NCc3cccs3)CC2)c2cc(C)ccc2O1 (configuration not stated) | 18µM | . | . | / | 23µM
COc1ccccc1-c1cc(NC=O)c2ncc(-c3cccc(C(C)=O)c3)n2c1 | 6.51µM | / | / | / | 7.31µM
O=c1oc2c(F)cc(F)cc2cc1S(=O)(=O)c1ccc(F)cc1 | . | . | . | / | .
Cc1cc(C)nc(SCC(=O)Nc2ccc(S(=O)(=O)N3CCCCC3)cc2)n1 | ? | . | . | . | ?
c1ccc2c(-c3[nH]ncc3CNCCCn3ncc4ccccc43)cccc2c1 | 18.4µM | . | . | . | 11.6µM
O=C(CN1C(=O)CCSc2ccc(S(=O)(=O)N3CCCC3)cc21)Nc1cccc(F)c1 | 13µM | . | . | / | ?
COc1ccc(-c2noc(CCC(=O)N3CCN(c4ccccc4F)CC3)n2)cc1 | . | / | . | . | .
O=C(OCc1nnc(-c2ccccc2)o1)c1cc(F)c(F)cc1Cl | . | . | . | . | .
CCC1(C2CCN(Cc3ccc(C)s3)CC2)NC(=O)N(CC2COc3ccccc3O2)C1=O (configuration not stated) | ? | / | / | / | 21µM
CCOC(=O)c1c(NC(=O)Cc2cccs2)sc(C(=O)N2CCCCC2)c1C | ? | . | . | . | 9.2µM
Cc1cccc(NC(=O)c2ccc(-n3ccnc3)nc2)c1 | . | . | . | . | .
CCOc1ccccc1NC(=O)C1CC(=O)n2ncnc2N1 (configuration not stated) | . | . | . | / | .
COc1ccc(NC(=O)c2c(NCc3sccc3C)sc3c2CCCC3)c(OC)c1 | 21µM | . | . | / | 13µM
Cc1cc(C)c(/C=N/NC(=O)c2nnn(-c3nonc3N)c2CN2CCC(C)CC2)c(C)c1 | ? | . | . | . | 21µM
Cc1cccc(-n2cc(-c3ccccc3)[nH]c2=S)c1 | ? | . | / | . | ?
Cc1cc(C)c2[nH]c(=O)c(C(c3nnnn3CC3CCCO3)N3CCCC(C)C3)cc2c1 (configuration not stated) | 18µM | . | . | . | ?
CC(C)N(C(=O)[C@H]1CC(CC(=O)NCCCN(C)C)C(=O)N2CCc3c([nH]c4ccccc34)[C@]12C)C(C)C (some centres not stated) | . | / | . | . | .
O=C1c2ccccc2C(c2nnnn2-c2ccc3c(c2)OCCO3)N1C1CC1 (configuration not stated) | . | / | / | / | .
Cc1ccc(C(C)C)c(OCCNCCc2ccccc2)c1 | ? | . | / | . | 23µM
CC(=O)c1ccc(NC(=O)CN2CCC(C(=O)c3ccc4c(c3)OCCO4)CC2)cc1 | . | . | . | . | ?
O=C(c1cccs1)N1CCCc2cc(NS(=O)(=O)c3cc(F)ccc3F)ccc21 | ? | . | . | / | ?
COc1cc(NC(=O)c2cccs2)c(OC)cc1NC(=O)Cc1ccccc1 | ? | . | . | . | 23µM
SMILES | TDP1 cell CPT | miR-21 act | TDP1 inh | uPA surface inh | TDP1 cell noCPT
O=S(=O)(c1ccccc1)C1CC1(c1ccccc1)c1ccccc1 (configuration not stated) | ? | / | / | . | ?
COc1ccc(NCc2nc3ccccc3n2CCOc2ccc(C)cc2)cc1 | 16µM | . | . | . | 16µM
CCN1C(=O)[C@H]2[C@@H](c3ccc(OC)cc3)N[C@]3(CCCN(CC4CCCCC4)C3=O)[C@H]2C1=O | . | / | / | / | .
Cc1cccc(Nc2ccc(C(=O)N3CCOCC3)cn2)c1 | . | . | . | . | .
O=C(NN1C(=O)/C(=C\c2cccnc2)SC1=S)C(c1ccccc1)c1ccccc1 | ? | . | . | . | 26µM
Cc1ccc(S(=O)(=O)N2CCC(=O)N([C@H](COCc3cccc(Cl)c3)Cc3ccccc3)CC2)cc1 | ? | / | / | / | 21µM
CC(C)C[C@@H](CNC(=O)OC(C)(C)C)NC(=O)c1nc[nH]c1C(=O)N[C@@H](CC(C)C)C(=O)CNC[C@H](CC(C)C)NC(=O)c1nc[nH]c1C(=O)N[C@@H](Cc1c[nH]c2ccccc12)C(=O)OC(C)(C)C | ? | / | . | . | 18.4µM
CCC(C)CCN1C(N(C)C)=NC[C@@H]1Cc1ccccc1 (some centres not stated) | 12µM | / | . | ? | ?
Cc1cccc(C)c1N/C=C/c1onc(C)c1[N+](=O)[O-] | . | . | . | . | .
Fc1ccc(C(c2ccc(F)cc2)N2CCN(C/C=C/c3ccccc3)CC2)cc1 | 3.66µM | ? | . | . | 23.1µM
COC(=O)c1cc(S(=O)(=O)N2CCN(c3ccc(C)cc3C)CC2)cn1C | ? | . | . | / | .
CC(C)COc1ccc(C(=O)N2CCC(c3nc4ccccc4s3)CC2)cc1 | . | . | . | / | ?
COc1ccc(N2CCOCC2)c(NC(=O)c2cc3ccccc3o2)c1 | ? | . | / | . | ?
Cc1onc(-c2c(F)cccc2Cl)c1C(=O)OCC(=O)NC(=O)NCC(C)C | . | . | . | . | 7.3µM
CN(C)S(=O)(=O)c1ccc(NC(=O)Cn2nc(-c3ccc4c(c3)OCCO4)ccc2=O)cc1 | ? | / | / | . | 21µM
S=C(NCCc1ccccc1)NC1CC2CCC(C1)N2Cc1ccccc1 (configuration not stated) | ? | . | . | . | ?
Cc1occc1-c1nnc(SCC(=O)Nc2ccccn2)o1 | ? | . | . | . | ?
CCCC(=O)Oc1c(Sc2ccc(Cl)cc2)c(C)nn1-c1ccccc1 | 21µM | . | . | / | 21µM
COc1ccc(C2(CNC(=O)c3ccc(N)cc3)CCCC2)cc1 | . | . | / | . | ?
CC(=O)c1cccc(NC(=O)COc2ccc3oc(=O)cc(C)c3c2)c1 | 18.4µM | . | / | . | ?
COc1cccc(-n2nc(-c3ccnn3-c3cccc(Cl)c3)c(=O)n(C)c2=O)c1 | 23µM | . | . | . | 16µM
CCCCCCCC/C=C\CCCCCCCC(=O)NCCc1ccc(O)c(O)c1 | 1µM | / | . | 3.2µM | 2.9µM
COC(=O)C1(Cc2cc(-c3cccnc3)no2)CCN(C(=O)OC(C)(C)C)CC1 | ? | . | / | . | ?
Cc1nc(=S)c2ccccc2[nH]1 | . | . | . | . | ?
CC(=O)c1c(C)oc2ccc(N(C(C)=O)S(=O)(=O)c3cccc([N+](=O)[O-])c3)cc12 | 20.6µM | . | . | . | ?
O=C(Nc1cccc(C(F)(F)F)c1)c1ccc2sc([C@H]3C[C@H](O)[C@@H](CO)O3)nc2c1 | ? | / | / | / | 23µM
COc1ccc(NS(=O)(=O)c2cccc(NC(=O)c3ccc(S(=O)(=O)N4CCCCCC4)cc3)c2)cc1 | 3.7µM | . | . | . | 2.6µM
